Hits are enriched below; roughly 5.7% of the tested compounds scored in any of these assays.
DAX1 inh-1 = NR0B1 (DAX1) inhibition. P51843. HEK293 Gal4-DAX1 luciferase reporter, luminescence. inhibition, % at 6.75 µM. actives 0.99% (n = 340,000). AID 504766;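 active = inhibition above the mean over all tested compounds plus 3 SD, cut at about 4.2% in these data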;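 also: inhibition shows as a rise in luminescence from relieved DAX1 repression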
hgDAF12 agonist = agonists of H. glycines DAF-12 nuclear receptor; HEK293 GAL4-hgDAF12 UAS-luciferase reporter, agonist luminescence; normalized to butyrate control; activation, % at 6.8 µM; actives 1.8% (n = 370,000);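 active = activation above a cutoff set at the mean of all screened compounds plus 3 SD, cut at about 10% in these data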
DAX1 inh-2 = blocks DAX1 repression of SF-1 activated StAR promoter; inhibition, % at 6.8 µM; actives 1.1% (n = 370,000); HEK293T StAR-luciferase reporter, SF-1/DAX-1 repression relief;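 active = inhibition above the mean over all tested compounds plus 3 SD, cut at about 3.6% in these data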;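 also: higher inhibition means more luminescence from relief of DAX-1 repression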
AHR activator = human AHR activation. AHR-responsive luciferase reporter cells, luminescence. activation, % at 5 µM. actives 2.5% (n = 320,000). AID 2796; in the data active = activation above about 47%
hcDAF-12 act = activators of H. contortus DAF-12 nuclear receptor; activation, % at 6.8 µM; HEK293 hcDAF-12 lit1-tk-luc reporter, luminescence; 0% DMSO, 100% Δ7-dafachronic acid; actives 1.4% (n = 370,000); AID 652067;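 active = activation above the mean of all tested compounds plus 3 SD, cut at about 5.5% in these data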
ssDAF12 agonist = S. stercoralis DAF-12 activation, primary screen; HEK293 ssDAF-12/GRIP1 lit1-tk-luc reporter, luminescence; % of 3 µM dafachronic acid response; activation, % at 6.8 µM; actives 1% (n = 370,000); AID 652126;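 active = activation above the mean over all tested compounds plus 3 SD, cut at about 0.9% in these data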
LXR ag = LXR-beta agonism as hcDAF-12 counter-screen. shares compounds with hcDAF-12 act. HEK293 Gal4-LXR tk-luc reporter, luminescence, 24 h; normalized: DMSO 0%, positive control 100%. activation, % at 6.8 µM. 3,400 tested, under 10 active;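 active = mean percent activation of the reporter above a cutoff set as the average over tested compounds plus their standard deviation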
Target sequence (P55055 whole entry, looked up, the tested form may be a part): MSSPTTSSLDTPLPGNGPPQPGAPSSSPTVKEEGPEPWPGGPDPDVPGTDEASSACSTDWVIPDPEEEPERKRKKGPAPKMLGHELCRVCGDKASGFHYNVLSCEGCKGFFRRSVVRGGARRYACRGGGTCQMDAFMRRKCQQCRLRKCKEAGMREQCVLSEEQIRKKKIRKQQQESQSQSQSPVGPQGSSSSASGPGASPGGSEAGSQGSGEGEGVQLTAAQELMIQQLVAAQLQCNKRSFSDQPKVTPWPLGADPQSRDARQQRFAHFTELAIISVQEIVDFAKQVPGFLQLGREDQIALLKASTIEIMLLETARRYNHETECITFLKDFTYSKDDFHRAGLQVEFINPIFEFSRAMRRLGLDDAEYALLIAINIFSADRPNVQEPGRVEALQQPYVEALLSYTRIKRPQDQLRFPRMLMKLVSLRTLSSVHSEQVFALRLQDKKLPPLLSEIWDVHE
hcDAF12 conf = hcDAF-12 agonism, confirmation assay. activation, % at 6.8 µM. shares compounds with hcDAF-12 act. actives 61% (n = 3,400). HEK293 hcDAF-12 lit1-tk-luc reporter, luminescence; % of Δ7-dafachronic acid response. AID 743032;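 active = mean activation across triplicate tests above the threshold derived from the earlier primary screen, cut at about 5.5% in these data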
Hits are given with their value; 0 = inactive; - = no result given.

SMILES	DAX1 inh-1	hgDAF12 agonist	DAX1 inh-2	AHR activator	hcDAF-12 act	ssDAF12 agonist	LXR ag	hcDAF12 conf
COC(=O)c1cc(S(=O)(=O)N(C)Cc2ccco2)c[nH]1	0	0	0	0	0	0	-	-
Cc1ccsc1/C=N/NC(=O)c1ccc2c(c1)OCCO2	0	13	0	0	8.1	0	0	12
Cc1cccc(NS(=O)(=O)c2cccc(C(=O)N3CCCCCCC3)c2)c1	0	0	0	0	0	0	-	-
COc1cc(OC)cc(C(=O)NC(=S)Nc2cccnc2)c1	0	0	0	0	0	0	-	-
COc1ccc(S(=O)(=O)N2CCN(C(=O)c3cccnc3)CC2)cc1OC	0	0	0	0	0	0	-	-
CCn1c(=O)c(-c2cc(=O)[nH][nH]2)c(O)c2ccccc21	0	0	0	0	0	0	-	-
CCCCCOC(=O)CSc1nc2c(c(=O)[nH]c(=O)n2C)n1CCc1ccccc1	0	0	0	0	0	0	-	-
COc1ccc(OC)c(S(=O)(=O)n2cnc3ccccc32)c1	0	0	0	0	0	0	-	-
Cc1cccc(NCc2nc3ccccc3n2C)c1	0	0	0	47	7.5	0	0	6.9
CCC(=O)Nc1cccc(-c2nc3ccc(C)cc3o2)c1	0	0	0	0	0	0	-	-
CS(=O)(=O)N1N=C(c2ccccc2)CC1c1ccc2c(c1)OCO2 (configuration not stated)	0	0	0	0	7.0	0	0	7.4
CN(C)S(=O)(=O)c1ccc(Cl)c(-c2nnc3n2CCCCC3)c1	0	0	0	0	7.8	0	0	0
CC1=NN(C(=O)c2nn(C)cc2Br)C(O)(C(F)(F)F)C1 (configuration not stated)	0	0	0	0	8.9	0	0	0
Cc1nnc(NC(=O)c2ccc3ccccc3n2)s1	0	0	4.3	0	7.6	0	0	9.1
O=C(Nc1ccccc1C1CC1)c1cccs1	0	0	0	0	0	0	-	-
CCOC(=O)N1CCN(C(=O)c2ccc3oc(CCc4ccccc4)nc3c2)CC1	0	0	0	-	0	0	-	-
Oc1ccccc1-c1csc(-c2ccccc2)n1	4.9	20	0	69	14	5.1	0	15
COc1ccc(Cl)cc1NC(=O)c1cc(C2CC2)on1	-	0	-	-	7.6	0	0	0
COc1ccccc1-c1ccc(=O)n(CC(=O)NCc2ccc3c(c2)OCO3)n1	0	0	0	0	0	0	-	-
CC(Sc1nncs1)C(=O)NCC(=O)Nc1ccc(F)c(F)c1F (configuration not stated)	0	0	0	0	0	0	-	-
CCn1ccnc1CN(C)Cc1nc(-c2cccc(Cl)c2)no1	0	0	0	0	0	0	-	-
Cn1nc(-c2ccc(Cl)cc2)c2cc(C(=O)NCCN3CCOCC3)sc21	7.5	0	0	49.9	7.3	0	0	0
O=C(CN1CCc2ccccc2C1)c1cccs1	0	0	0	0	6.9	0	0	0
CCn1nc(C)c(NS(=O)(=O)c2ccc(C)cc2)c1C	0	0	0	0	0	0	-	-
Brc1ccccc1-c1nnc(SCc2nc3ccccc3s2)o1	0	11	0	0	12	2.5	0	9.6
COc1ccc(Cl)cc1-c1nc(-c2ccc(Br)o2)no1	0	0	0	0	8.2	0	0	8.8
CCOC(=O)C1CCCCN1C(=O)CCc1nnc(-c2ccc3c(c2)OCO3)o1 (configuration not stated)	0	0	0	0	7.7	0	0	0
Cc1ccccc1-c1nnc(CS(=O)(=O)c2ccccc2)o1	0	11.8	0	0	6.8	1.5	0	7.0
O=C(NC(=S)Nc1cccnc1Cl)c1ccc(Cl)cc1	0	15	0	0	10	1.1	0	15
Cc1sc2ncnc(N/N=C/c3ccccc3O)c2c1C	0	0	0	0	7.2	0	0	0
